Compound activity: PubChem BioAssay, National Center for Advancing Translational Sciences (NCATS)
RGS12 GoLoco inh – blocks human Gai1 binding to RGS12 GoLoco peptide, red readout; AID 880; actives 0.44% (n = 230,000); Potency, µM (titrated, usually from 61.6 µM), actives largely listed as inhibitors; Gai1:RGS12 GoLoco peptide FP, rhodamine, 10 min; P63096; active = well fitted inhibition curve with a large enough effect, not every such curve was filed as active; inactive = no such curve, though single readings can be large or run the other way; note: nearly all actives have a fitted effect of over 30% in size
KDM4E inh – blocks human JMJD2E demethylase activity; B2RXH2; JMJD2E catalytic domain, FDH-coupled NADH fluorescence (FDH is formaldehyde dehydrogenase); Potency, µM (series often up to 57.1 µM), hits mostly inhibitors; actives 1.6% (n = 230,000); AID 2147; active = well fitted inhibition curve with a large enough effect, not every such curve was filed as active; inconclusive = small, poorly fitted or top-dose-only effect, or another doubt; inactive = no such curve, though single readings can be large or run the other way; note: nearly all actives have a fitted effect of over 50% in size
Target sequence (B2RXH2 1-337 limits assumed): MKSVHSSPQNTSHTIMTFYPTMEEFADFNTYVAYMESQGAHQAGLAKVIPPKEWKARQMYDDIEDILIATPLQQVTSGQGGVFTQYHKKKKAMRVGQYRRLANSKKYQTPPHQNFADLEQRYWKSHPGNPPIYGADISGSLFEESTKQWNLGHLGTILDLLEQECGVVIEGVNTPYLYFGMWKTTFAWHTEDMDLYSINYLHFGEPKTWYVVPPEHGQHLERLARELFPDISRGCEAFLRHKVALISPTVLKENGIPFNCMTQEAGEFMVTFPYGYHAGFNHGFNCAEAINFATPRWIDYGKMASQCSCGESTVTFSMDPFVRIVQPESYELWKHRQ
VDR inh – blocks the human vitamin D receptor | VDR-SRC2-3 peptide fluorescence polarization, 2 h | Potency, µM, most hits filed as inhibitors | actives 0.93% (n = 400,000) | AID 504847
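FP read-out; VDR + SRC2-3 coactivator peptide; 23 nl compound by pintool; 2 h RT incubation; reagents held at 4 deg C, protected from light.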
HTT aggregate – mutant huntingtin aggregation inhibition; PC12 HttQ103-GFP aggregates, Acumen cytometry, 40 h; actives 1.1% (n = 220,000); AID 1688; Potency, µM (doses to about 46.1 µM), usual class: inhibitors; note: nearly all actives have a fitted effect of over 60% in size
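Steps: seed 1500 PC12 HTTQ103-GFP cells/well; add tebufenozide, 100 nM final; add compound titration; add ATPLite reagent; quantify GFP aggregates by laser scanning cytometry.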
FBPA coupling cs – counter-screen for Giardia aldolase inhibitors: coupling enzyme system | coupling enzyme system counterscreen, AmpLite Red fluorescence | activity change, negative = inhibition, % at 58.2 µM, hits read low | AID 2472 | actives 0.67% (n = 290,000); in the data active = activity change below about -30%
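Coupling enzymes only (glyceraldehyde-3-phosphate) + compound, at 57.5 uM final, 10 min RT; add substrate/coupling/AmpLite Red mix, 20 min RT; fluorescence ex 525/em 598 nm. Actives flag coupling-system interference.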
HTT cytoprotect – protects HTT-Q103 PC12 cells, measured by ATP; Potency, µM (doses to about 56.4 µM), actives largely listed as activators; PC12 HTT-Q103 induced, cytoprotection, ATP luminescence, 40 h; actives 0.14% (n = 230,000); AID 1471; note: nearly all actives have a fitted effect of over 45% in size
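ATP quantification (ATPlite) reports survival of PC12 cells in which tebufenozide, 100 nM final, switches on Htt exon 1 with 103 glutamines linked to GFP; compounds are titrated.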
Large screens that a line does not name were inactive; ! = not confirmed by another sample. Most compounds without a hit are left out; they make up all but 2.3% or so of the library. Unless noted, calls come from the whole dose curve; as a rule, active = well fitted curve in the direction sought with a large enough effect; inconclusive = small, poorly fitted or top-dose-only effect, or another doubt; inactive = no such curve, though single readings can be large; an effect the other way counts as inactive or inconclusive.

O=C(NCC(c1cccnc1)N1CCOCC1)C(=O)Nc1cccc(Cl)c1 (stereo unspecified)	none (no result: RGS12 GoLoco inh, KDM4E inh, HTT aggregate, FBPA coupling cs, HTT cytoprotect)
Cc1c(CCOC(=O)CC23CC4CC(CC(C4)C2)C3)sc[n+]1Cc1ccccc1	HTT aggregate 11µM (no result: FBPA coupling cs)
COC(=O)c1ccccc1NC(=O)C1CCC(=O)N1S(=O)(=O)c1ccc(C)cc1 (stereo unspecified)	none
CCOC(=O)/C=C/CCC/C=C/C(=O)c1ccccc1	VDR inh 8.91µM (no result: HTT aggregate)
CC(CCC(=O)O)C1CCC2C3CC[C@@H]4CCCC[C@@]4(C)C3CC[C@@]12C (stereo partly specified)	none (no result: HTT aggregate, HTT cytoprotect)
Cc1ccc(F)c(C2C3C=CCC(c4ccccc4)C3C(=O)N2Cc2ccccc2)c1 (stereo unspecified)	none (no result: RGS12 GoLoco inh, KDM4E inh, HTT aggregate, HTT cytoprotect)
CCCCOc1ccc(C(=O)NCC(=O)NC2CCCCC2)cc1	none (no result: RGS12 GoLoco inh, KDM4E inh, HTT aggregate, FBPA coupling cs, HTT cytoprotect)
O=C(NC1CCS(=O)(=O)C1)c1cccnc1 (stereo unspecified)	none (no result: VDR inh)
Cc1cccc(NC(=S)NNc2cccc(Cl)c2)c1	VDR inh 28µM (no result: RGS12 GoLoco inh, KDM4E inh, HTT aggregate, HTT cytoprotect)
O=C(OCn1ncc(Cl)c(Cl)c1=O)c1cccc(C(F)(F)F)c1	VDR inh inconclusive
Nc1ccc(-c2cc3ccccc3oc2=O)cc1	none (no result: RGS12 GoLoco inh, KDM4E inh, HTT aggregate, HTT cytoprotect)
Cc1cc(C)nc(SCc2ccc(C(=O)N/N=C/c3cccc(O)c3O)cc2)n1	KDM4E inh 3.2µM
Cc1ccc2cc(C#N)c(NCCCNC(=O)C3CCCO3)nc2c1 (stereo unspecified)	KDM4E inh inconclusive, FBPA coupling cs -35
COc1ccc(C2CC(=O)N3CN(C4CCCCC4)CSC3=C2C#N)cc1 (stereo unspecified)	VDR inh 45µM (no result: RGS12 GoLoco inh, KDM4E inh, HTT aggregate, FBPA coupling cs, HTT cytoprotect)
c1ccc(CNc2nc(-c3ccoc3)nc3ccccc23)cc1	VDR inh 31.6µM (no result: KDM4E inh, HTT aggregate)
CN(C)CCCNCC(=O)c1c(-c2ccccc2)n(C)c2ccccc12	VDR inh 79µM (no result: RGS12 GoLoco inh, KDM4E inh, HTT aggregate, HTT cytoprotect)
O=c1c(Cc2ccc(Cl)cc2Cl)c(O)ccn1Cc1ccc(Cl)cc1	HTT aggregate 20µM
COc1ccc(/C=N/NC(=O)c2c(C)nc3ccc(Br)cn23)cc1OC	none
COc1ccc(Cc2nc3ccccc3c(=O)n2N)cc1OC	none (no result: RGS12 GoLoco inh, KDM4E inh, HTT aggregate, FBPA coupling cs, HTT cytoprotect)
Cc1cccc(C)c1NC(=O)COC(=O)Cc1ccsc1	HTT aggregate 20µM
COc1ccc2c(c1)Cc1sc(NC(C)=O)nc1-2	FBPA coupling cs -31
Cc1ccc(CCNC(=O)CN(C)S(=O)(=O)c2cnc[nH]2)cc1	none
COc1ccc(NC(=O)Nc2ccc([N+](=O)[O-])cc2)cn1	none (no result: RGS12 GoLoco inh, KDM4E inh, HTT aggregate, HTT cytoprotect)
COc1cccc2c1C(CO)N1C(C#N)C3CC(C(=O)O)C(C1C2)N3C (stereo unspecified)	HTT aggregate 1.1µM
O=C(CC(C(=O)O)c1ccc(F)cc1)c1ccc(Cl)cc1 (stereo unspecified)	none (no result: RGS12 GoLoco inh, KDM4E inh, HTT aggregate, HTT cytoprotect)
CC(=O)Nc1nc(-c2ccc3c(c2)CC(C)N3C(=O)C2CC2)c(C)s1 (stereo unspecified)	none (no result: RGS12 GoLoco inh, KDM4E inh, HTT aggregate, HTT cytoprotect)
COc1cccc(/C=N/NC(=O)c2c(C)nc3ccc(Br)cn23)c1O	KDM4E inh inconclusive, HTT aggregate 2.24µM
CC(C)COP(=O)(c1ccc(N(C)C)cc1)C(O)c1ccc(N(C)C)cc1 (stereo unspecified)	none (no result: RGS12 GoLoco inh, KDM4E inh, HTT aggregate, HTT cytoprotect)
CC(C)COP(=O)(c1ccc(N(C)C)cc1)C(O)c1ccncc1 (stereo unspecified)	KDM4E inh 20µM
N[C@@H](CSS(=O)(=O)O)C(=O)O	KDM4E inh inconclusive, VDR inh 10µM!, FBPA coupling cs -76.5 (no result: HTT aggregate)
COc1ccc(N2C(=O)C3CC(C)=C(C)CC3C2=O)c(OC)c1 (stereo unspecified)	none
CC(NC(=O)OCc1ccccc1)C(=O)N1CC(O)CC1C(=O)O (stereo unspecified)	HTT cytoprotect 0.1µM (no result: HTT aggregate)
CCN=c1scc(-c2cccs2)n1/N=C/c1cc(OC)ccc1O	none
CCOCCCNC(=O)/C(C#N)=C/c1ccc(Cl)c([N+](=O)[O-])c1	KDM4E inh 20µM, VDR inh inconclusive
COc1cccc2c1OCC(C(=O)O)C2 (stereo unspecified)	none
O=C(Nc1cc(Cl)ccc1Cl)c1cc([N+](=O)[O-])cc(Br)c1O	VDR inh 79.4µM (no result: RGS12 GoLoco inh, KDM4E inh, HTT aggregate, FBPA coupling cs, HTT cytoprotect)
CCOC(=O)c1c(NC(=O)c2ccccc2Cl)sc2c1CCCC2	none (no result: RGS12 GoLoco inh, KDM4E inh, HTT aggregate, FBPA coupling cs, HTT cytoprotect)
O=C(O)c1[nH]c2ccccc2c1C(c1ccccc1)c1c(C(=O)O)[nH]c2ccccc12	VDR inh inconclusive (no result: RGS12 GoLoco inh, KDM4E inh, HTT aggregate, HTT cytoprotect)
Cc1ccc2c(c1)C(=O)C(=O)N2Cc1ccc(Cl)cc1	VDR inh 25µM (no result: RGS12 GoLoco inh, KDM4E inh, HTT aggregate, FBPA coupling cs, HTT cytoprotect)
Cc1ccc(O)c(C(=O)c2cnn(C(=O)COc3ccc(Cl)cc3)c2)c1	HTT aggregate 5.6µM
